Results reported in PubChem BioAssay (NCATS).
Records with an inconclusive call do not appear. The source made the active and inactive calls. Unless noted, calls come from the whole dose curve; as a rule, active = well fitted curve in either direction with a large enough effect (not every such curve was filed as active); inconclusive = small, poorly fitted or top-dose-only effect, or another doubt; inactive = flat fitted curve, though single readings scatter.

Legend:
[1] = target: Lysosomal acid glucosylceramidase (Homo sapiens) (UniProt P04062); assay: Glucocerebrosidase-p2 (AID 348; in the data active = potency below about 10 µM; note: potency is the fitted concentration of half-maximal effect); details: purified GBA, blue fluorogenic substrate, 40 min
Outline: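 Compounds titrated from 0.6 nM upwards against 0.2 nM enzyme in pH 5.9 citric acid/KH2PO4, taurocholate, tween-20; blue fluorogenic substrate 80 uM, 40 min room temperature, stopped and read Ex 365/Em 440 for AC50.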

[2] = AP1 Signaling Pathway (AID 357); details: ME-180 AP-1-bla reporter, EGF-induced, beta-lactamase ratio, 5 h; at 7.69 µM (top of the series) unless noted;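 note: ME-180 reporter cells stimulated with EGF at its EC50 level; % is set by controls: 0 for no effect and ±100 for the full control effect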
Outline: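 Cells are seeded overnight, exposed to compound titrations and an EC50 level of EGF for 5 hours at 37 °C, then loaded with CCF4 dye for 2.5 hours. Beta-lactamase activity under the AP-1 element is read as a blue/green ratio.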

[3] = target: Cytochrome P450 1A2 (Homo sapiens) (UniProt P05177); assay: p450-cyp1a2 (AID 410; calls by dose curve;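 note: -100% = full effect of reference inhibitor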); details: recombinant CYP1A2, luciferin-ME demethylation, luminescence; series mostly up to 11.4 µM
Outline: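 Human CYP1A2 (20nM) demethylated Luciferin-ME at its Km (100uM) in 100mM KPO4. After 10 min compound preincubation, NADPH regeneration ran the reaction 60 min at room temperature. Luciferin was read by luminescence, normalized to 57 uM furafylline.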

[4] = NFAT Signaling Pathway (AID 444); details: Jurkat NFAT-bla M1, carbachol, beta-lactamase ratio, 5 h; at 7.69 µM (top of the series) unless noted;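 note: carbachol stimulus at about its EC50 of 1 µM final; % is set by controls: 0 for no effect and ±100 for the full control effect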
Outline: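 Jurkat cells with NFAT-driven β-lactamase reporter and co-expressed M1 receptor, stimulated with carbachol (final 1 uM, ~EC50), compound titration, 5 h at 37 °C. CCF4 loaded 1 h at RT; 460/530 nm ratio gave %activity and AC50.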

[5] = target: Glucocorticoid receptor (Homo sapiens) (UniProt P04150); assay: GR-GFP Redistribution (AID 450;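 active = compounds whose dose series gives a full or clear partial fitted curve of increased nuclear translocation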; note: potency is the fitted concentration of half-maximal effect); details: U2OS GR-GFP nuclear translocation, laser cytometry, 2 h
[6] = target: Glucocorticoid receptor (Homo sapiens) (UniProt P04150); assay: GR-EFC Redistribution (AID 451; calls by dose curve; note: potency is the fitted concentration of half-maximal effect); details: CHO-K1 GR-EFC translocation, beta-gal luminescence, 2 h
Outline: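 CHO-K1 cells expressing nuclear EA and GR-ED fragments of b-gal; compounds titrated up to 46 uM final, 2 h at 37 C. GR nuclear translocation read as complemented b-gal luminescence after 1 h RT detection.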

[7] = target: Mitogen-activated protein kinase 10 (Mus musculus) (UniProt Q61831); assay: JNK3 AlphaScreen Assay (AID 530); details: JNK3 lysate, c-Jun phosphorylation; series mostly up to 57.1 µM;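 note: kinase came from lysate of stimulated human HepG2 cells; signal reports phosphorylation of biotinylated GST-cJun 1-79 at Ser73 with 10 µM ATP; % is set by controls: 0 for no effect and ±100 for the full control effect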
Outline: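 qHTS format: compounds tested as titrations against IL-1beta/TNF-alpha-activated HepG2 lysate JNK3 with biotin-GST-cJun substrate and 10 uM ATP at room temperature. Loss of anti-phospho-cJun AlphaScreen signal indicates inhibition.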

[8] = target: 3',5'-cyclic-AMP phosphodiesterase 4B (Homo sapiens) (UniProt Q07343); assay: qHTS Assay for Inhibitors of PDE-IV (AID 607; active = well fitted activation curve with a large enough effect in the main read-out, with a control signal flat, not every such curve was filed as active; note: % of control where 0% means no effect); details: HEK293 ACTOne CNG channel cells, membrane potential fluorescence; series mostly up to 22.9 µM
Outline: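 The readout is membrane depolarisation from a cAMP-sensing CNG channel, detected with a potential dye at ex 535/em 590. Cells were HEK293-derived (endogenous PDE-IV) at 1000 cells/well, titrated up to 22.9 uM final.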

[9] = Stat Signaling Pathway (AID 446); details: ME-180 SIE beta-lactamase reporter, IL-6 stimulated, 5 h; at 7.69 µM (top of the series) unless noted;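 note: ME-180 cervical cancer cells given 40 pM IL-6 alongside compound; SIE-controlled beta-lactamase reporter measured as 460/530 nm FRET emission ratio; % is set by controls: 0 for no effect and ±100 for the full control effect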
Outline: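 Screening format detects activators and inhibitors alike: ME-180 SIE-bla cells stimulated at 40 pM IL-6 for 5 hrs with compound, then dual-emission beta-lactamase read at 405 nm excitation.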

[10] = target: Cytochrome P450 3A4 (Homo sapiens) (UniProt P08684); assay: qHTS Assay for Activators of Cytochrome P450 3A4 (AID 885; active = well fitted activation curve with a large enough effect; note: nearly all actives have a fitted effect of over 65% in size); details: recombinant CYP3A4, Luciferin-PPXE luminescence, 60 min; series mostly up to 57.1 µM
Outline: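 Steps: enzyme/substrate mix dispensed; compound added, 10 min RT; NADPH regeneration solution added, 60 min RT; luciferin detection buffer stops reaction; 20 min later luminescence measured.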

Sequence of Glucocorticoid receptor (Homo sapiens) (P04150 whole entry, looked up, the tested form may be a part): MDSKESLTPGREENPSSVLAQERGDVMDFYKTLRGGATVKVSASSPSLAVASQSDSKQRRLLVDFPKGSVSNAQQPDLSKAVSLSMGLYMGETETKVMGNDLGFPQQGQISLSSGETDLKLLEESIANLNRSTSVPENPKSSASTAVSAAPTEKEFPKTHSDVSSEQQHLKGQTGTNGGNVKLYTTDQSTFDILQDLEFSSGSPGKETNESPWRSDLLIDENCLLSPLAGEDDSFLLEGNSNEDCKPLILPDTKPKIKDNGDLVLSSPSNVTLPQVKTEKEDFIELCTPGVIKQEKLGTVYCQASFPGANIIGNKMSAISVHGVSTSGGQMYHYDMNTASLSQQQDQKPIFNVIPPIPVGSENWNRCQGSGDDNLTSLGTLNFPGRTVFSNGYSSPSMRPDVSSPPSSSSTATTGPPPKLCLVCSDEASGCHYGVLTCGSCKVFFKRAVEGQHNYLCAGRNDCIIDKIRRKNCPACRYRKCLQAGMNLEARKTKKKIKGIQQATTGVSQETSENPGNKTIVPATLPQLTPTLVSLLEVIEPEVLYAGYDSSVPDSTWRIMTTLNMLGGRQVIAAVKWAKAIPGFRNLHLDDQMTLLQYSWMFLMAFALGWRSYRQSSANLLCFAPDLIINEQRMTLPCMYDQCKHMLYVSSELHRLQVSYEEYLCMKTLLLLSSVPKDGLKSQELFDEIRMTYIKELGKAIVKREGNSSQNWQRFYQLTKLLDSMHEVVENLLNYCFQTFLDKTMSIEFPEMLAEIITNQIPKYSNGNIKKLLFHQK
Sequence of Lysosomal acid glucosylceramidase (Homo sapiens) (P04062 whole entry, looked up): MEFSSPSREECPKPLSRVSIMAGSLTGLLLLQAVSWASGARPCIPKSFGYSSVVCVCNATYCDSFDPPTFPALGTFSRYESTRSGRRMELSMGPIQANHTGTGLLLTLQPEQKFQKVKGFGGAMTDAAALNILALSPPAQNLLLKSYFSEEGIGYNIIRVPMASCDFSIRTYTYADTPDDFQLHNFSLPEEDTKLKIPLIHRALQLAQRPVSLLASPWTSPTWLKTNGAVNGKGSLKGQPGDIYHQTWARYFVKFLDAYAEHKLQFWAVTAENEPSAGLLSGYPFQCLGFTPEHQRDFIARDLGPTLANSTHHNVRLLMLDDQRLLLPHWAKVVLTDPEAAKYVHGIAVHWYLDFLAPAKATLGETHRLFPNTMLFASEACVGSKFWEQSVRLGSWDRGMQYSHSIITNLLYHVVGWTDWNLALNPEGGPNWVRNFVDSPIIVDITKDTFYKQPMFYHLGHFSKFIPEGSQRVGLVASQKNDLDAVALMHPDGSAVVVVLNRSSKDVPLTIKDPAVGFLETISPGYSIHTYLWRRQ
Sequence of Cytochrome P450 1A2 (Homo sapiens) (P05177 whole entry, looked up): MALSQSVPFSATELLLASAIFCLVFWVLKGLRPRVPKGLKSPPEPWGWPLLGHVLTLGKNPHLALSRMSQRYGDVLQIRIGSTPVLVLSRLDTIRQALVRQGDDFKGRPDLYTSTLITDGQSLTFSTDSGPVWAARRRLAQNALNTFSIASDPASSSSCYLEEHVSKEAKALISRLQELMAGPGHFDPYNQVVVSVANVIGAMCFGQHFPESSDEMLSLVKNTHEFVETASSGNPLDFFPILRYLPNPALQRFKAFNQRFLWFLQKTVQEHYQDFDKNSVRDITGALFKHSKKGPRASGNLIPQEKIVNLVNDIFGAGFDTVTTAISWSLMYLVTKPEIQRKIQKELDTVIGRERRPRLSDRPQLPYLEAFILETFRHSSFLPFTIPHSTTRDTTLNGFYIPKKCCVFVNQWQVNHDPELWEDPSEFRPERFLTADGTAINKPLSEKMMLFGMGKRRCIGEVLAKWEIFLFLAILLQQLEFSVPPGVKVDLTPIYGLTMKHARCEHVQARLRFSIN
Sequence of 3',5'-cyclic-AMP phosphodiesterase 4B (Homo sapiens) (Q07343 whole entry, looked up): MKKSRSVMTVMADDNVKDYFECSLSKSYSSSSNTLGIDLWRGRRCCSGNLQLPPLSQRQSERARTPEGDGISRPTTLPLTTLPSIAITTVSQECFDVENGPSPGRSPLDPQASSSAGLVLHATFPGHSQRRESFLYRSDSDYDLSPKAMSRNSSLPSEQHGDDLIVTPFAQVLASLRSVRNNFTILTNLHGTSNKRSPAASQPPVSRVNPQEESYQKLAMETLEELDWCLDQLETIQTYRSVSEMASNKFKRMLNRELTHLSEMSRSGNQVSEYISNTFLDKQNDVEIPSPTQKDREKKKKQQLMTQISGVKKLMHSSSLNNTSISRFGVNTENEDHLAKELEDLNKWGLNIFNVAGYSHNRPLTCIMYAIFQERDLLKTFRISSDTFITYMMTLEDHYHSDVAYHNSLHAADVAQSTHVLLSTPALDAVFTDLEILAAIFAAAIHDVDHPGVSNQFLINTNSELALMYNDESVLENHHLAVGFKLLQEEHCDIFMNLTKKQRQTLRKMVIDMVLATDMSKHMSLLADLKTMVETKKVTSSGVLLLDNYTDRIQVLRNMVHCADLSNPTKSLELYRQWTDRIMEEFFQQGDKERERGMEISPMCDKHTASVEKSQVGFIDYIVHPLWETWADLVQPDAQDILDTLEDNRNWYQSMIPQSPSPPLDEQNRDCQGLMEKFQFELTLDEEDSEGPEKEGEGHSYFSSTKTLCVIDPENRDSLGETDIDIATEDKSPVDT
Sequence of Cytochrome P450 3A4 (Homo sapiens) (P08684 whole entry, looked up): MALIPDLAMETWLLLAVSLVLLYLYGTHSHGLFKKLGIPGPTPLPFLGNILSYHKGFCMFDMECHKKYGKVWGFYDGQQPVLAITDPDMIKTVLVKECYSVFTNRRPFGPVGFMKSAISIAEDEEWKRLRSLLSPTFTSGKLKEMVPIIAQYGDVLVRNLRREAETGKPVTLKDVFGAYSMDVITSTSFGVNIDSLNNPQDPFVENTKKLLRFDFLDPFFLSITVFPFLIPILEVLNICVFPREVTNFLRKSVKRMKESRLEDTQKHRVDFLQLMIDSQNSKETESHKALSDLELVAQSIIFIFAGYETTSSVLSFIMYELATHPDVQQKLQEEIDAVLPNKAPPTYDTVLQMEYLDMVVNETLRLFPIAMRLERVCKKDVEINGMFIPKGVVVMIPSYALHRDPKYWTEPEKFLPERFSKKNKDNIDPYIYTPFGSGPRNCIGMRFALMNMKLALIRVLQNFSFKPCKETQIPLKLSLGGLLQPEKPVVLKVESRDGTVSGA

COc1cc2c3cc1Oc1c(O)c(OC)cc4c1[C@@H](Cc1ccc(cc1)Oc1cc(ccc1O)C[C@H]3N(C)CC2)N(C)CC4
inactive: Potency [1] > 11.4 µM | activity change, negative = inhibition [2] 5.28% | Potency [3] | activity change, negative = inhibition [4] -11.5% | Potency [5] > 46 µM | Potency [6] > 9.22 µM | activity change, negative = inhibition [7] 4.78% [at 11.4 µM] | outcome [8]

C[C@H](CN(C)C)C(C#N)(c1ccccc1)c1ccccc1
inactive: Potency [1] > 11.4 µM | activity change, negative = inhibition [2] 0.906% | activity change, negative = inhibition [3] -3.4% [at 2.29 µM] | activity, negative = inhibition [9] 4.38% | Potency [5] > 46 µM | Potency [6] > 9.22 µM | activity change, negative = inhibition [7] 6.57% [at 11.4 µM] | outcome [8] | activity change, positive = activation [10] -41.5% [at 11.4 µM]
